# Only some compounds are listed: those with a hit (about 12% of all), similar ones and a draw of the others.
# G9a block – blocks human histone lysine methyltransferase G9a. G9a H3K9 monomethylation, AlphaScreen, 2 h. hit rate 8.8% among 350,000. AID 504332. Potency, µM (series often up to 102 µM), for the others: at the top dose activity, negative = inhibition, most hits filed as inhibitors; also: potency is read from the fitted curve at half-maximal effect; % is scaled to controls: 0 for no effect and ±100 for the full control effect; nearly all actives have a fitted effect of over 75% in size
#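 G9a (20 nM) preincubated 15 min RT with compounds, then 500 nM biotinylated H3K9 peptide and 20 uM SAM added; 2 h RT reaction. Monomethyl-H3K9 product detected by AlphaScreen with anti-H3K9me1 antibody, streptavidin donor and anti-rabbit IgG acceptor beads.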
# HP1b binding inh – HP1-beta chromodomain-methylated histone interaction inhibition | hit rate 0.56% among 390,000 | Potency, µM (top dose mostly 114 µM), without a hit: top-dose activity change, negative = inhibition, hits mostly inhibitors | P83916 | AlphaScreen HP1-beta / biotin-H3K9me3 peptide binding; also: potency is read from the fitted curve at half-maximal effect; nearly all actives have a fitted effect of over 70% in size
#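 HP1-beta protein (50 nM final) preincubated 30 min at room temperature with biotinylated H3(1-18)K9me3 peptide (50 nM) in PBS pH 7.4, 0.01% Tween-20, then compound added for 30 min. AlphaScreen streptavidin donor/nickel chelate acceptor beads (10 ug/mL final), 30 min dark, luminescence read.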
# Sfp inh – inhibitors of Bacillus subtilis Sfp phosphopantetheinyl transferase. Biochemical Sfp PPTase activity, qHTS. Q9F4F7. hit rate 3.5% among 310,000. Potency, µM, for inactives: largest response in the series, negative = inhibition, usual class: inhibitors;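 also: the enzyme is Sfp with the accession as filed and its product quenches rhodamine fluorescence; potency is read from the fitted curve at half-maximal effect; 0% = enzyme reaction without inhibitor and -100% = no enzyme wells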
#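 After 15 min at room temperature with compound, 15 nM Sfp received 5 uM rhodamine-CoA plus 12.5 uM BHQ-2-ybbR (50 mM Hepes pH 7.6, 10 mM MgCl2). Rate came from the fluorescence difference over 30 min, ex 525/em 598 nm.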
# BAZ2B block – BAZ2B (human) inhibition; Q9UIF8; AlphaScreen BAZ2B-H3K14Ac peptide displacement; Potency, µM (series often up to 114 µM), without a hit: at the highest dose activity change, negative = inhibition, hits mostly inhibitors; hit rate 4.4% among 360,000; AID 504333; also: potency is read from the fitted curve at half-maximal effect; % is scaled to controls: 0 for no effect and ±100 for the full control effect; nearly all actives have a fitted effect of over 60% in size
# Target sequence (Q9UIF8 whole entry, looked up): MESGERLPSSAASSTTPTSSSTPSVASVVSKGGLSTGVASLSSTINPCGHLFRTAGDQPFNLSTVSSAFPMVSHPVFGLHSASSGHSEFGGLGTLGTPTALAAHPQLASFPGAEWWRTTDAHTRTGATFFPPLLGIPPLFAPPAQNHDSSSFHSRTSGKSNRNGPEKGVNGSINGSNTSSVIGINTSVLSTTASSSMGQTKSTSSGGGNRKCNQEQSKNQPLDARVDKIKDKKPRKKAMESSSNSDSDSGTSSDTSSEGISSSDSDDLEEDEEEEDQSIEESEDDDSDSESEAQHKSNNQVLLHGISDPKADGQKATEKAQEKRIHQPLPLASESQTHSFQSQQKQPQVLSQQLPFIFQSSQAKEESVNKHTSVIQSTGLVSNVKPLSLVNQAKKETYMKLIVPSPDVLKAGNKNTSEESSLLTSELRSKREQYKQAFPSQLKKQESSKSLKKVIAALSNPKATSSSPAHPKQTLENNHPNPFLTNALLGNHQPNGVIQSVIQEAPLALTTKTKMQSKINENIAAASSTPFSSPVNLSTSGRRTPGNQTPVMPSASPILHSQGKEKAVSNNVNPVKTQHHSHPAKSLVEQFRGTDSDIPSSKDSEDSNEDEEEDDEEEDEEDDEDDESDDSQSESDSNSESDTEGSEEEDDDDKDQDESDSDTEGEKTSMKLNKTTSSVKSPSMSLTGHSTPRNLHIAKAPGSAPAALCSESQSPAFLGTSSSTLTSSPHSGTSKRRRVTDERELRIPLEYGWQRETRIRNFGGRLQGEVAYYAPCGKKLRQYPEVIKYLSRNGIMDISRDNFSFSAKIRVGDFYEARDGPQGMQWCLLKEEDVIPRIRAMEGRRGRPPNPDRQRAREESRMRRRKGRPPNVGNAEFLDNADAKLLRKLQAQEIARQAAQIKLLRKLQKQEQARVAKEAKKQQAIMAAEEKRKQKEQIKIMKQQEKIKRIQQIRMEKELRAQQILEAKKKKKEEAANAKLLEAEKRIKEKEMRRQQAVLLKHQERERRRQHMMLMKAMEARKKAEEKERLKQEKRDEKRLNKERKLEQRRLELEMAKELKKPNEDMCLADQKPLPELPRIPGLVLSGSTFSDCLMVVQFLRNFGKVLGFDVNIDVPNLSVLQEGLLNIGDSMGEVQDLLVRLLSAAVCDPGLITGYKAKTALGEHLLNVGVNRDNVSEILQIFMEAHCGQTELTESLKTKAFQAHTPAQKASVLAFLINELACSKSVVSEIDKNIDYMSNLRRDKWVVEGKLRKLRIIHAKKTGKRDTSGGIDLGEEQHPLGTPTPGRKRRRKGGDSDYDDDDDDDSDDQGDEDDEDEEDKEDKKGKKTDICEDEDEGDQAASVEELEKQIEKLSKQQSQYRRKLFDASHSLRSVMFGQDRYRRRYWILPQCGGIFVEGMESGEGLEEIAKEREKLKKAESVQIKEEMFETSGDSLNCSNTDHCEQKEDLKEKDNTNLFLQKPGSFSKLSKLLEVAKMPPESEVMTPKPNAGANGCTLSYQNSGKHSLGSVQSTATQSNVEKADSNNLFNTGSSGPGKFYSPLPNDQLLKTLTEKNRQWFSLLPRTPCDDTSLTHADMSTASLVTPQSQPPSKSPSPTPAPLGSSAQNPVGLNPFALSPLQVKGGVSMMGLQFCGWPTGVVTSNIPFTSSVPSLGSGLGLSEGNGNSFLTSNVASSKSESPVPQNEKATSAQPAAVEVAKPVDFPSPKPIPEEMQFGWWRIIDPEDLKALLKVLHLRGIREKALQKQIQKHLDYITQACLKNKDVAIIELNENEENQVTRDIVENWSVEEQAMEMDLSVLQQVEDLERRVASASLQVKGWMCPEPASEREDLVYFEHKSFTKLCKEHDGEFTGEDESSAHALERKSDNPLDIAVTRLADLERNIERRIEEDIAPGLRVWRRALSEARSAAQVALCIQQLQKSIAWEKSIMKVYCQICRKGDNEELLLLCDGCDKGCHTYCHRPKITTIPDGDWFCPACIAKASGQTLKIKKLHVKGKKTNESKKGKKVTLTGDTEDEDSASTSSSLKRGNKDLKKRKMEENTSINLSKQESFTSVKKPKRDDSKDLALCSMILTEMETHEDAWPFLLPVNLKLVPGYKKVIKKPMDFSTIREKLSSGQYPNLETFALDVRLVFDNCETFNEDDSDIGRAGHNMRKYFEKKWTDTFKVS
#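 Complex of BAZ2B and biotin-H3K14Ac (50 nM apiece) forms over 30 min at RT, then faces library compounds up to 110 uM for another 30 min; AlphaScreen beads added, 20 min dark incubation, luminescence read.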
# L3MBTL1 inh – inhibitors of human L3MBTL1. AlphaScreen L3MBTL1–H3K9me1 peptide binding. hit rate 0.66% among 230,000. Potency, µM (highest dose often 57.1 µM), without a hit: at the highest dose activity, negative = inhibition, usual class: inhibitors; also: potency is read from the fitted curve at half-maximal effect; % is scaled to controls: 0 for no effect and ±100 for the full control effect; nearly all actives have a fitted effect of over 60% in size
#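 Displacement of a biotinylated histone H3(1-15) peptide monomethylated at Lys9 (75 nM) from L3MBTL1 (50 nM) was measured by AlphaScreen after a 30 min room-temperature compound incubation; cefsulodin titration served as intraplate control.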
# JMJD2A Tudor – inhibitors of human JMJD2A Tudor domain; AID 504339; Potency, µM (titrated, usually from 114 µM), inactives show top-dose activity change, negative = inhibition, hits mostly inhibitors; AlphaScreen JMJD2A-Tudor / H3K4me3 peptide binding; hit rate 4.4% among 390,000; also: potency is read from the fitted curve at half-maximal effect; % is scaled to controls: 0 for no effect and ±100 for the full control effect; nearly all actives have a fitted effect of over 50% in size
# Sfp inh conf – confirmation of Bacillus subtilis Sfp PPTase inhibitors | shares compounds with Sfp inh | Sfp PPTase enzymatic assay, qHTS titration | Potency, µM (highest dose often 114 µM), inactives show at the highest dose activity change, negative = inhibition, usual class: inhibitors | hit rate 79% among 380;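 also: potency is read from the fitted curve at half-maximal effect; plate controls were uninhibited Sfp reaction for no effect and no enzyme control for full effect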
# Sfp PPTase gel – Inhibits Bacillus subtilis Sfp phosphopantetheinyl transferase; purified Sfp, gel-based phosphopantetheinylation read-out; Potency, µM, actives largely listed as inhibitors; shares compounds with Sfp inh; hit rate 20% among 210;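 active = potency below 100 µM; inconclusive = dose-dependent response but potency above 100 µM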;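 also: band intensities scaled against SCH202676 control wells before curve fitting; potency is an IC50 for inhibitors of Sfp transfer activity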
# * hit, by the source's call; i = inactive; u = inconclusive; x = no result given; ! = a repeat was not active; [ ] = dose if it differs, or a comment. Unless noted, calls follow the shape of the dose curve; as a rule, active = well fitted curve in the direction sought with a large enough effect; inconclusive = small, poorly fitted or top-dose-only effect, or another doubt; inactive = no such curve, though single readings can be large; an effect the other way counts as inactive or inconclusive.
SMILES,G9a block,HP1b binding inh,Sfp inh,BAZ2B block,L3MBTL1 inh,JMJD2A Tudor,Sfp inh conf,Sfp PPTase gel
Cc1cccc2cc3c(nc12)SC(=NCC1CCCO1)N(Cc1ccco1)C3 (stereo not given),6.31µM*,u,3.55µM*,u,-5.8%,56.2µM*,6.63µM*,6.17µM*
CN1C(C(=O)Nc2ccccn2)=C(O)c2sccc2S1(=O)=O,u,10.2%,50.1µM*!,50.1µM*,-6.1%,50.1µM*,11.8µM*,i
C/C(=N\NC(=O)c1c(C)nc2ccccn12)c1ccccc1F,-3.5%,15.8%,9.0%,u,x,-9.1%,x,x
O=C(CSc1nc2ccc(S(=O)(=O)N3CCOCC3)cc2[nH]1)N1CCOCC1,1.78µM*,u,6.31µM*,-37.1%,x,79.4µM*,3.73µM*,x
CCCCS(=O)(=O)Nc1ccc(C)cn1,7.08µM*,u,39.8µM*,-1.8%,-1.0%,-18.5%,46.9µM*,i
Cc1ccc(NC(=O)c2oc3ccc(S(=O)(=O)N(C)C4CCCCC4)cc3c2C)c(C)c1,-0.3%[59 µM],63.9%,x,2.1%,x,-11.3%,x,x
COc1ccc(C)cc1NC(=O)c1cn(C)c(=O)c2cc(OC)c(OC)cc12,1.4%[59 µM],26.0%,x,-14.1%,x,-9.3%,x,x
CC(=O)N1CCN(C(=O)c2cc(S(=O)(=O)N(C)Cc3ccccc3)ccc2Cl)CC1,u,32.0%,x,-5.6%,-1.2%,-9.7%,x,x
Cc1[nH]c2ccccc2c1/C=N/NC(=O)c1ccccc1,14.6%,35.9%,-2.9%,-4.8%,x,-13.4%,x,x
O=[S+]([O-])(c1ccc2c(c1)OCCO2)N1CCN([S+](=O)([O-])c2ccc(F)cc2Cl)CC1,x,x,x,x,x,-11.0%,x,x
COc1ccc(-c2nc(NC(=O)C3CC(=O)N(Cc4ccco4)C3)sc2C)cc1 (stereo not given),-9.0%[2.33 µM],-17.1%,x,u,-4.3%,u,x,x
O=C(CSc1nc2nccnc2c(=O)n1CCc1c[nH]c2ccccc12)Nc1ccccc1,-1.4%[59 µM],20.8%,x,11.3%,x,-23.0%,x,x
CN1CCN(C(c2cccnc2)c2ccc3cccnc3c2O)CC1 (stereo not given),u,u,2.82µM*,10µM*,x,u,41.8µM*,x
O=C(NNc1c(Cl)cccc1Cl)c1ccno1,-15.6%[59 µM],41.4%,4.8%,-1.7%,1.7%,-12.8%,x,x
CCN(CC)S(=O)(=O)c1ccc(C(=O)NCc2nnc(SCC(=O)OC)n2C)cc1,5.1%,22.5%,13.4%,6.9%,-0.5%,-1.3%,x,x
Cc1cc(C(=O)OCC(=O)NC2CCCCC2C)c2ccccc2n1 (stereo not given),x,41.2%,x,x,8.9%,-3.6%,x,x
Oc1ccccc1CNc1cccc2cccnc12,u,-11.1%,7.94µM*,-37.3%,u,u,41.8µM*,x
CC(C)c1ccc(Cn2ccc3c4c(N)nc(NC5CC5)nc4ccc32)cc1,x,x,5.01µM*,x,x,x,13.2µM*,u
C=CC(N)CCC(=O)O (stereo not given),u,x,13.8%,x,x,x,x,x
Nc1nc(N)c2nc(-c3ccccc3)c(N)nc2n1,-4.4%[59 µM],21.6%,3.6%,12.2%,-1.8%,-20.0%,x,x
Cc1cc(/C=N/O)c(C)n1-c1ccccc1,-6.0%[59 µM],-2.0%,13.6%,-33.8%,-8.0%,u,x,x
N#Cc1c(NC(=O)c2ccccc2Cl)n(Cc2ccccc2)c2nc3ccccc3nc12,u,88.7%,-28.1%,12.2%,10.3%,16.3%,x,x
Cc1sc2c(c1C)C(=O)NC(c1ccccc1F)N2 (stereo not given),10µM*,u,7.94µM*,-27.1%,3.2%,u,7.44µM*,i
CCc1ccc(OCc2ccccc2C(=O)Nc2ccc3nc(C)cc(N)c3c2)cc1,-42.1%[59 µM],x,12.6µM*,x,x,x,46.9µM*,x
CCOc1ccc(NC(=O)c2oc3ccccc3c2NC(=O)Cc2ccc(F)cc2)cc1,7.3%[59 µM],15.8%,x,-10.0%,x,-17.5%,x,x
SMILES,G9a block,HP1b binding inh,Sfp inh,BAZ2B block,L3MBTL1 inh,JMJD2A Tudor,Sfp inh conf,Sfp PPTase gel
O=C(CCS(=O)(=O)c1cccc2nonc12)Nc1ccc(F)cc1F,2.8%[59 µM],26.2%[57 µM],x,2.5%,x,-11.8%,x,x
COC(=O)Cn1c(-c2ccc(OC)cc2)c(-c2ccc(OC)cc2)nnc1=O,-13.9%[0.501 µM],-2.5%,50.1µM*,56.2µM*,-0.6%[2.29 µM],-16.9%,8.5%,x
Cc1ccccc1Cn1c(=O)n(CCCC(=O)NCc2ccco2)c(=O)c2sccc21,19.6%,4.4%,2.5%,5.0%,x,-19.7%,x,x
Cc1ccc(CSC2=NCCN2S(=O)(=O)c2ccc(F)cc2)cc1,x,89.0%,-7.3%,22.8%,x,62.3%,x,x
CCc1cccc(CC)c1NC(=O)c1c(C)oc2ccc(O)c(CN3CCOCC3)c12,11.8%[59 µM],41.1%,x,-10.7%,x,-10.8%,x,x
Cc1cc(Nc2cccc(Cl)c2)nc(NCc2ccccc2)n1,-9.7%[59 µM],23.4%,15.8µM*,-1.1%,-12.6%,-21.4%,59.1µM*,u
COc1ccc(C(=O)/C=C/C(=O)N(CC(=O)NC2CCCCC2)Cc2cccs2)c(O)c1,15.8µM*,14.3%,3.16µM*,-24.6%,-10.6%,-13.4%,3.32µM*,2.06µM*
CC1=NNC(=O)/C1=C\c1cn(-c2ccccc2)nc1-c1ccccc1,u,u,3.55µM*,u,u,-31.6%[11.4 µM],41.8µM*,18.5µM*
CC(=O)N1CCN(c2ccc(NCc3ccc4c(c3)OCO4)cc2)CC1,u,-20.7%,15.8µM*,u,-6.6%,u,21µM*,i
NC(=O)N1c2ccccc2CC(=O)c2ccccc21,-16.6%[2.33 µM],13.5%,35.5µM*!,0.3%,-5.4%,-7.9%,46.9µM*,i
Clc1ccccc1CSc1nc2ccncc2[nH]1,44.7µM*,-1.5%,56.2µM*,9.3%,x,-20.4%,u,u
C1=C(c2ccccc2)CCN(c2nc3ccccc3n3cnnc23)C1,22.4µM*,-1.1%,28.2µM*,6.2%,x,-34.5%,37.3µM*,x
N[C@@H](Cc1ccc(O)c(O)c1)C(=O)O,20µM*,20µM*,39.8µM*,x,x,39.8µM*,-6.4%[53.7 µM],u
CCOC(=O)N1CCN(S(=O)(=O)c2cc([N+](=O)[O-])ccc2C)CC1,u,56.4%,3.7%,-25.5%,-1.1%,7.5%,x,x
Cn1cc(S(=O)(=O)N2CCCC2)cc1C(=O)Nc1ccc(C(F)(F)F)cc1,-40.8%[59 µM],7.2%,x,u,x,-19.4%,x,x
O=C1NC(c2ccccc2)(C(F)(F)F)SC2=CCCCCN12 (stereo not given),u,49.2%,20µM*,11.5%,-0.3%,-4.3%,46.9µM*,i
COc1cc(/C=N/NC(=O)CCC(=O)NC2CCCCC2)ccc1C,-18.8%,24.0%,19.2%,-30.9%,-2.6%,-12.1%,x,x

# Screens: PubChem BioAssay, National Center for Advancing Translational Sciences (NCATS)
